Measurements as given in PubChem BioAssay (NCATS).
Results filed as inconclusive are left out. A call without a number means that no potency is given here. Values without a mark were called inactive. The source made the active and inactive calls. The call rests on the fitted dose curve; in most records, active means well fitted curve in the direction sought with a large enough effect; inconclusive means small, poorly fitted or top-dose-only effect, or another doubt; inactive means no such curve, though single readings can be large; an effect the other way counts as inactive or inconclusive.

How the values were obtained:
[1] = qHTS to identify inhibitors of the type 1 interferon - major histocompatibility complex class I in skeletal muscle: primary screen against the NCATS Mechanism Interrogation Plate v5.0 (MIPE) Libary (AID 1347411); further: nearly all actives have a fitted effect of over 65% in size; further: potency means the concentration at half of the fitted maximal effect
How it was run: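 Seed engineered human myoblasts (HLA-B HiBit) in medium without dexamethasone containing 4 ng/ml IFN-beta; after 1 hr add compound titrations (top 46 uM final). Incubate 24 hrs at 37 C, lyse 10 min with HiBiT reagent, read luminescence.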

[2] = molecular target: Calcium and integrin-binding protein 1 (Homo sapiens) (UniProt Q99828); experiment: Primary qHTS for Identification of Calcium Integrin Binding Protein 1 (CIB1) Competitor (AID 1508620);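 further: GST tagged CIB1 binding a fluorescein labelled alphaIIb integrin peptide tracer; top concentration of the series differs between compounds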
Chain of Calcium and integrin-binding protein 1 (Homo sapiens) (Q99828 whole entry, looked up): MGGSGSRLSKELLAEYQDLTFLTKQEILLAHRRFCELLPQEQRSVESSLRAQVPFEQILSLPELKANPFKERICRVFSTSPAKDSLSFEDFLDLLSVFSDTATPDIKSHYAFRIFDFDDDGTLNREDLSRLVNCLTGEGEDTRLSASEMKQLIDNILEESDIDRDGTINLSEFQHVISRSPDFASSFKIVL
How it was run: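 CIB1-GST (1 uM final) and compound incubated 15 min at room temperature before adding FITC-alphaIIb peptide tracer (100 nM final). Competition for binding read by fluorescence polarization (ex 480, em 540) after another 15 min at room temperature.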

[3] = molecular target: Protein phosphatase 1D (Homo sapiens) (UniProt O15297); experiment: RapidFire Mass Spectrometry qHTS Assay for Modulators of WT P53-Induced Phosphatase 1 (WIP1) (AID 1347424);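 further: amount of dephosphorylated VEPPL-S-QETFS peptide product formed by WIP1; series mostly up to about 63 µM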
Chain of Protein phosphatase 1D (Homo sapiens) (O15297 whole entry, looked up): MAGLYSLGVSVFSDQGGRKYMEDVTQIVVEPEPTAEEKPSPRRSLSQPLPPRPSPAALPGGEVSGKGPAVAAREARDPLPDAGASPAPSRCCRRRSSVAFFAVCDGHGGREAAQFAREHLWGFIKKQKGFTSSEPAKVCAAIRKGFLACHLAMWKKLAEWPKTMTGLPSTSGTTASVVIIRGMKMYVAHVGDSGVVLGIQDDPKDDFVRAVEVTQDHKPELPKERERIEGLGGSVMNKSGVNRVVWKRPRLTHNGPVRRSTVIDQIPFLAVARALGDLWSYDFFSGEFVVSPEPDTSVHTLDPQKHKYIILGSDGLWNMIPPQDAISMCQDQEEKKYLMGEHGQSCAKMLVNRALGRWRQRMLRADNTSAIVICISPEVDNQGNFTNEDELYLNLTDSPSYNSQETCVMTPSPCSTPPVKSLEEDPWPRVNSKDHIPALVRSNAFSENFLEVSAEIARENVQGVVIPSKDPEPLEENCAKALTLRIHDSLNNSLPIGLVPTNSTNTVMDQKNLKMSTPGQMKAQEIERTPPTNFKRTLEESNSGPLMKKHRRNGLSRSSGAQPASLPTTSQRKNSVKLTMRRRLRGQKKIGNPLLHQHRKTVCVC
How it was run: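 RapidFire mass spectrometry measured dephosphorylated peptide after 5 min room-temperature reaction of 2 uM VEPPL-pS-QETFS with 10 nM WIP1 (50 mM Tris-HCl pH 7.5, 30 mM MgCl2, 0.1 mM EGTA, BSA), following 1 hr compound preincubation; 1 uM isotope-labelled product standard.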

[4] = molecular target: Protein phosphatase 1D (Homo sapiens) (UniProt O15297); experiment: Rhodamine-PBP qHTS Assay for Modulators of WT P53-Induced Phosphatase 1 (WIP1) (AID 1347425)
Text: Assay Provider (PI): Nathan Coussens Ph.D.
National Center for Advancing Translational Sciences (NCATS), Rockville, MD
National Institute of Health (NIH), Bethesda, Maryland
WT P53-Induced Phosphatase 1 (WIP1) is a member of the magnesium-dependent serine/threonine protein phosphatase (PPM) family and is induced by P53 in response to DNA damage. In several human cancers, the WIP1 protein is overexpressed, which is generally associated with a worse prognosis. Although WIP1 is an attractive therapeutic target, no potent, selective, and bioactive small-molecule modulator with favorable pharmacokinetics has been reported. Phosphatase enzymes are among the most challenging targets for small molecules because of the difficulty of achieving both modulator selectivity and bioavailability. Another major obstacle has been the availability of robust and physiologically relevant phosphatase assays that are suitable for high-throughput screening.
Here, we describe two orthogonal biochemical WIP1 activity assays that utilize phosphopeptides from native WIP1 substrates. We optimized a RapidFire MS assay to quantify the enzymatically dephosphorylated peptide reaction product in a 384-well format. Additionally, a redshifted Rhodamine-PBP fluorescence assay was optimized in a 1,536-well format to enable real-time WIP1 activity measurements through the detection of the orthogonal reaction product, Pi. We validated these two optimized assays by quantitative high-throughput screening against the National Center for Advancing Translational Sciences (NCATS) Pharmaceutical Collection and used secondary assays to confirm and evaluate inhibitors identified in the primary screen.
SEQUENCE No. (e.g., 1, 2, 3, etc.); […] (e.g., Cells, Incubation, Reagent, etc.); VALUE; DESCRIPTION
1; Reagent; 3 uL; WIP1 (6.7 nM), Rh-PBP (13.3 uM), columns 1-48
3; Library Compounds; 23 nL; NCATS Pharmaceutical Collection, column 5-48
4; Control Compounds; DMSO in column 2, GSK2830371 (57.5 uM, final) in 3-fold serial dilutions in column 3, GSK2830371 (1.15 uM, final) in column 4
5; Time; 1 hr; incubation
6; Detection; fluorescence (f0); ViewLux, excitation filter = 525 nm, emission filter = 598 nm
7; Reagent; 1 uL; VEPP-pS-QETFS (40 uM), columns 2-48
8; Detection; fluorescence (f1); ViewLux, excitation filter = 525 nm, emission filter = 598 nm
NOTES (numbers refer to sequence above)
1 & 2; Black medium binding Greiner 1536-well plates (# 789176-F); assay buffer: 50 mM Tris-HCl pH 7.5, 30 mM MgCl2, 1mM TCEP, 0.1 mM EGTA, 75 ug/mL BSA; dispensed with a BioRaptr liquid handler (Beckman Coulter).
3 & 4; Kalypsys pintool (equipped with 1536 pinhead, Wako USA) transfer. Tip wash sequence: DMSO, methanol, 3 sec vacuum dry.
5; Room temperature incubation. […]
8; Measurement taken at 1 min intervals for 11 min. Delta readout = f1 - f0.

[5] = qHTS to identify inhibitors of the type 1 interferon - major histocompatibility complex class I in skeletal muscle: primary screen against the NCATS Pharmaceutical Collection (AID 1347407);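 further: luminescence of HiBiT knocked into endogenous HLA-B as interferon-induced MHC class I level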
How it was run: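 A qHTS format is used: 8-point, 1:5 compound series with 46 uM top final concentration, applied alongside 4 ng/ml IFN-beta to HLA-B*08:01-HiBiT knock-in myoblasts. Luminescence is measured after 24 h treatment.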

[6] = Primary qHTS for inhibitors of La Crosse Virus (LACV) - induced cell death in SH-SY5Y cells (AID 1508616);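 further: top concentration of the series differs between compounds; higher means more rescue of cells from virus-induced death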
How it was run: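 SH-SY5Y, 6000 cells/well; cpd via pin tool in DMSO; LACV 0.01 MOI; 6 d 37C 5% CO2; ATPLite, 5 min RT; luminescence normalized to ±virus DMSO controls.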

[7] = system: Zika virus NS2B-NS3 protease (linked); experiment: 384 well plate NINDS AMC confirmatory qHTS for Zika virus inhibitors (AID 1347163);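 further: fluorescence of AMC released from Ac-VKTGKR-AMC peptide cleaved by the protease; top concentration of the series differs between compounds; nearly all actives have a fitted effect of over 50% in size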
How it was run: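 Fluorescence at 355/460 nm was read after 25 minutes of cleavage of 30 microM Ac-VKTGKR-AMC at room temperature, in the dark. Before substrate addition, compounds (up to 1 mM final) sat ~15 minutes with 5, 30 or 60 nM linked protease. Signals were normalized to no-enzyme and no-inhibitor wells.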

[8] = system: Zika virus NS2B-NS3 protease (linked construct); experiment: 384 well plate NINDS Rhodamine confirmatory qHTS for Zika virus inhibitors (AID 1347164); further: top concentration of the series differs between compounds; nearly all actives have a fitted effect of over 65% in size
How it was run: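 Cleavage of Ac-LKRR-Rhodamine 110 (10 microM final) by linked protease (final 5, 30 or 60 nM) was followed as fluorescence at 485/538 nm after 25 min, room temperature, dark. Compounds preincubated ~15 min.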

[9] = Vero cells viability qHTS for Zika virus inhibitors (AID 1347167)
How it was run: (§1)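 Luminescent ATP readout (CellTiter Glo) after 30 min at 37 degrees C gives viability; cells in DMEM + 4% FBS were treated 24 to 48 hours with compound, following overnight attachment.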

[10] = HepG2 cells viability qHTS for Zika virus inhibitors (AID 1347168); further: potency means the concentration at half of the fitted maximal effect
How it was run: as §1

Compound: Cc1cc(Nc2nc(N[C@@H](C)c3ccc(F)cc3)c(C#N)cc2F)n[nH]1
- Potency [1]: 2.08 µM (active)

Compound: Nc1ccn([C@@H]2CS[C@H](CO)O2)c(=O)n1
- outcome [2]: inactive

Compound: CC[C@H](CO)Nc1nc(NCc2ccccc2)c2ncn(C(C)C)c2n1
- Potency [1]: 29.4 µM (active)

Compound: Nc1ccn([C@@H]2O[C@H](CO)[C@H](O)C2(F)F)c(=O)n1
- outcome [2]: inactive

Compound: CC(=O)OCC(=O)[C@@]1(O)[C@H](C)C[C@H]2[C@@H]3C=C(C)C4=Cc5c(cnn5-c5ccccc5)C[C@]4(C)[C@@H]3[C@@H](O)C[C@@]21C
- Potency [1]: inactive
- outcome [2]: inactive

Compound: C=CC(=O)Nc1cc2c(Nc3ccc(F)c(Cl)c3)ncnc2cc1OCCCN1CCOCC1
- Potency [1]: 11.7 µM (active)
- Potency [3]: inactive
- outcome [4]: inactive

Compound: CC(C)(C)c1cc(C(C)(C)C)c(NC(=O)c2c[nH]c3ccccc3c2=O)cc1O
- Potency [1]: 23.4 µM (active)
- outcome [2]: inactive

Compound: C[C@]12CC[C@H](O)CC1=CCC1C2CC[C@]2(C)C(n3cnc4ccccc43)=CCC12 (stereo partly specified)
- Potency [1]: inactive
- outcome [2]: inactive

Compound: CN1CC[C@@H](c2c(O)cc(O)c3c(=O)cc(-c4ccccc4Cl)oc23)[C@@H](O)C1
- Potency [1]: 0.739 µM (active)

Compound: CC(C)c1ccc(Cn2ccc3c4c(N)nc(NC5CC5)nc4ccc32)cc1
- Potency [1]: 4.66 µM (active)
- outcome [2]: inactive

Compound: O=C(NCCCNc1nc(Nc2cccc(NC(=O)N3CCCC3)c2)ncc1I)c1cccs1
- Potency [1]: inactive
- outcome [2]: inactive

Compound: O=C(O)[C@H](Cc1c[nH]c2ccccc12)N1C(=O)c2ccccc2C1=O
- Potency [1]: inactive
- outcome [2]: inactive

Compound: C1=CCOCc2cc(ccc2OCCN2CCCC2)Nc2nccc(n2)-c2cccc(c2)OCC1
- outcome [2]: inactive

Compound: COc1cc(=C2C=c3ccccc3=N2)[nH]c1=Cc1[nH]c(C)cc1C
- outcome [2]: inactive

Compound: CC(=O)SC[C@@H](C)C(=O)N1CCC[C@H]1C(=O)N[C@@H](Cc1ccccc1)C(=O)O
- outcome [5]: inactive
- Potency [1]: inactive
- Potency [3]: inactive
- outcome [4]: inactive
- outcome [6]: inactive
- outcome [2]: inactive

Compound: COc1ccc(CC2SC(=O)NC2=O)cc1C(=O)NCc1ccc(C(F)(F)F)cc1 (stereo unspecified)
- Potency [1]: inactive
- outcome [2]: inactive

Compound: Cc1nc2ccc(CN(C)c3ccc(C(=O)N[C@@H](CCC(=O)O)C(=O)O)s3)cc2c(=O)[nH]1
- outcome [5]: inactive
- Potency [1]: inactive
- Potency [3]: inactive
- outcome [4]: inactive
- outcome [6]: inactive
- outcome [2]: inactive

Compound: O=C(NCCS(=O)(=O)c1ccc(C(F)(F)F)cn1)c1ccc(Cl)cc1
- Potency [1]: inactive

Compound: C[C@@]12O[C@@H](C[C@]1(O)CO)n1c3ccccc3c3c4c(c5c6ccccc6n2c5c31)CNC4=O
- Potency [7]: inactive
- Potency [8]: inactive
- Potency [9]: inactive
- Potency [10]: 16.5 µM (active)
- outcome [2]: inactive

Compound: c1cc(-c2cnn3cc(-c4ccc(OCCN5CCCCC5)cc4)cnc23)ccn1
- Potency [1]: 10.4 µM (active)
- outcome [2]: inactive

Compound: O=c1[nH]c(=O)n(C2CCCO2)cc1F (stereo unspecified)
- Potency [1]: inactive
- outcome [2]: inactive

Compound: CN1CCN(c2cc(C(=O)Nc3ccc4c(c3)-c3c(c(C(N)=O)nn3-c3ccc(F)cc3)CC4)c(Cl)cn2)CC1
- Potency [1]: 18.6 µM (active)
- outcome [2]: inactive

Compound: Nc1nc(-c2nn(Cc3ccccc3F)c3ncccc23)nc(N)c1N1CCOCC1
- Potency [1]: inactive
- outcome [2]: inactive

Compound: COC(=O)C1=C(C)NC(C)=C(C(=O)OCCN2CCN(C(c3ccccc3)c3ccccc3)CC2)C1c1cccc([N+](=O)[O-])c1 (stereo unspecified)
- Potency [3]: inactive
- outcome [4]: inactive
- outcome [6]: inactive
- outcome [2]: inactive

Compound: CN(c1ncccc1CNc1nc(Nc2ccc3c(c2)CC(=O)N3)ncc1C(F)(F)F)S(C)(=O)=O
- Potency [1]: 4.66 µM (active)

Compound: O=c1[nH]nc(Sc2ncc([N+](=O)[O-])s2)n1-c1ccc2c(c1)OCCO2
- Potency [1]: 6.58 µM (active)

Compound: Cc1cc(Nc2cc(NC(=O)c3c(Cl)cccc3Cl)ccn2)nc(N)n1
- Potency [1]: 4.66 µM (active)

Compound: CNC(=O)c1ccc(-c2cnc3ncc(Cc4ccc5ncccc5c4)n3n2)cc1F
- Potency [1]: inactive
- outcome [2]: inactive

Compound: Cc1nc2cnc3ccc(C#Cc4cccnc4)cc3c2n1-c1ccc(C(C)(C)C#N)cc1
- Potency [1]: 14.7 µM (active)
- outcome [2]: inactive

Compound: O=C(CCCCCCC(=O)Nc1ccc([C@H]2O[C@@H](CSc3nc(-c4ccccc4)c(-c4ccccc4)o3)C[C@@H](c3ccc(CO)cc3)O2)cc1)NO
- activity change, negative = inhibition [1]: 14.6% [at 8.44 µM]
- outcome [2]: inactive

Compound: CCN1CCN(CC(=O)Nc2ccc(-c3cccc4c(=O)cc(N5CCOCC5)oc34)c3sc4ccccc4c23)CC1
- Potency [1]: inactive

Compound: Cn1c2cc(S(C)=O)sc2c2cnn(Cc3cccc(N)c3)c(=O)c21 (stereo unspecified)
- Potency [1]: inactive
- outcome [2]: inactive

Compound: CC1=C(CO)C(=O)O[C@@H]([C@@H](C)[C@H]2CC[C@H]3[C@@H]4C[C@H]5O[C@]56[C@@H](O)C=CC(=O)[C@]6(C)[C@@H]4CC[C@]23C)C1
- outcome [2]: inactive

Compound: COCCn1c2c([n+](Cc3cnccn3)c1C)C(=O)c1ccccc1C2=O
- Potency [1]: 2.34 µM (active)
- outcome [2]: inactive

Compound: COC(=O)C[C@](O)(CCCC(C)(C)O)C(=O)O[C@@H]1C(OC)=C[C@]23CCCN2CCc2cc4c(cc2[C@H]13)OCO4
- Potency [1]: 0.093 µM (active)
- outcome [2]: inactive
